The source made the active and inactive calls. Rule for the calls: active = hit-call score of the fitted dose curve at least 0.9, where 1 is the maximum; inactive = score below 0.9.
Test: ATG_TGFb_CIS: Attagene CIS-FACTORIAL HepG2 Assay for human Transforming Growth Factor (TGF) (AID 2282967)
Settings: HepG2 Attagene CIS TGFb reporter, mRNA transcription; actives raise or lower the signal
Summary of the method: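 Endogenous TGFB1-linked transcription factor activity read as reporter mRNA via RT-PCR and capillary electrophoresis, 24 h after dosing transiently transfected HepG2 cells. Gain or loss of signal fitted relative to DMSO.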

Row | SMILES | outcome
1 | Cn1cc(-c2ccccc2)c(=O)c(-c2cccc(C(F)(F)F)c2)c1 | inactive
2 | O=C(N[C@H](c1ccccc1)[C@@H]1CN2CCC1CC2)c1c(Cl)ccc(C(F)(F)F)c1Cl | inactive
3 | N#CC(Br)Br | inactive
4 | COC(=O)c1ccccc1N | inactive
5 | CN(C)c1ccc(C(=O)c2ccc(N(C)C)cc2)cc1 | inactive
6 | ClCCOCCCl | inactive
7 | CC(C)(C)OOC(=O)c1ccccc1 | inactive
8 | CCN(CC)N=O | inactive
9 | Nc1ccc(Oc2ccc(N)cc2)cc1 | inactive
10 | Nc1cc(Cl)cc(C(=O)O)c1Cl | inactive
11 | CN(C)C(=O)Nc1ccc(Cl)cc1 | inactive
12 | c1ccc(C2CO2)cc1 (stereo not drawn) | inactive
13 | CCC12COCN1COC2 | inactive
14 | CC(C)(O)c1cnn2c(-c3ccc(F)c(-c4c(F)cccc4C#N)c3)cnc2n1 | inactive
15 | Clc1ccc(C(c2ccc(Cl)cc2)C(Cl)(Cl)Cl)cc1 | inactive
16 | CCN(CC)CCO | inactive
17 | CC(C)(C)C(O)(CCc1ccc(Cl)cc1)Cn1cncn1 (stereo not drawn) | inactive
18 | CCCCCCCCCCCCCN1CC(C)OC(C)C1 (stereo not drawn) | inactive
19 | ClC1=C(Cl)C2(Cl)C3C(Cl)C=CC3C1(Cl)C2(Cl)Cl (stereo not drawn) | inactive
20 | C[N+](C)(C)CC1CO1 (stereo not drawn) | inactive
21 | CO[C@@H]1[C@H](OC(=O)NC(=O)CCl)CC[C@]2(CO2)[C@H]1[C@@]1(C)O[C@@H]1CC=C(C)C | inactive
22 | CCCCOC(=O)c1ccccc1C(=O)OCc1ccccc1 | inactive
23 | O=C(Nc1ccccc1)c1ccccc1I | inactive
24 | Oc1ccccc1Cl | inactive
25 | Clc1ccccc1Cl | inactive
26 | Clc1ccc(Cl)c(Cl)c1 | inactive
27 | CNC(=O)Oc1cccc2c1OC(C)(C)C2 | inactive
28 | N#CC(Br)(Br)C(N)=O | inactive

Reference: PubChem BioAssay (EPA / NIEHS)
